Assay outcomes deposited in PubChem by National Center for Advancing Translational Sciences (NCATS).
D2 ag-1: agonists of human D2 dopamine receptor. P14416. HEK293 T-REx D2 cells, calcium flux agonist mode. activation, % at 2 µM. hit rate 0.53% among 340,000. AID 485358;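 active means activation over 3 SD above normal in the single-dose calcium agonist read, cut at about 30% in these data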; further: 0% is about no effect
Target sequence (P14416 whole entry, looked up): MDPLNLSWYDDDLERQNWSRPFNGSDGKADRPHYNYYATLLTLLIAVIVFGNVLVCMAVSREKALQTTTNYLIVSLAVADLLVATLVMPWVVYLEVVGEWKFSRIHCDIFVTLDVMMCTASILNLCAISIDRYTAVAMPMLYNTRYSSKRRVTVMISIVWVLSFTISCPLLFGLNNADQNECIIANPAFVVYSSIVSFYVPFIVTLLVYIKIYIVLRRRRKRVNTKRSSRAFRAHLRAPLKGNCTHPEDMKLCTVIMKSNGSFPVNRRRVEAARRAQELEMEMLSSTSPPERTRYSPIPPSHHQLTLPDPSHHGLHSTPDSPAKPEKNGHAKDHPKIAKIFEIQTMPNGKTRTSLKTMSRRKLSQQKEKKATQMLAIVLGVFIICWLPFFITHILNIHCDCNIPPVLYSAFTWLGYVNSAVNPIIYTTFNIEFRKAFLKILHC
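Calcium-flux readout, 1 cycle/sec over 180 s following compound pin transfer, in inducible HEK293 Trex D2 cells (force-coupled); dopamine controls included. Positive calcium responses during this window marked compounds as potential agonists.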
D2 PAM-1: positively modulates the human D2 dopamine receptor allosterically; P14416; HEK293 T-REx D2, calcium flux, EC20 dopamine potentiation; potentiation, % at 10 µM; hit rate 0.34% among 340,000; AID 485347;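 active means potentiation over 3 SD above the plate norm, cut at about 30% in these data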; further: 0% is about no effect
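Potentiation of an EC20 dopamine calcium response measured kinetically over 180 s, after a preceding 180 s compound-only read flagging agonists. Cells: inducible Hek293 Trex D2 line, 4000/well, cultured overnight at 30 C before dye loading.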
D2 antagonist: antagonizes the human D2 dopamine receptor; HEK293 TREx D2 cells, calcium flux, dopamine EC80; inhibition, % at 10 µM; hit rate 2% among 340,000; AID 485344; in the data active means inhibition above about 30%; inactive means below that, where a call was filed; further: 0% is about no effect
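Overnight-induced (tetracycline, 30 C) HEK293 T-REx cells carrying force-coupled D2 receive a no-wash calcium dye, then compound, then EC80 dopamine at 180 s; signals are read kinetically throughout.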
D2 PAM-2: positive allosteric modulators of human D2 dopamine receptor; hit rate 0.23% among 360,000; potentiation, % (no concentration beside the values); AID 624464; P14416; DiscoveRx D2 beta-arrestin cells, luminescence, 90 min; 100% = 57 uM dopamine signal; in the data active means potentiation above about 50%
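PathHunter beta-arrestin assay in DiscoveRx D2 cells. Compounds were added with an EC20 of dopamine (50 nM final) for 90 min at 37 deg C. Luminescence was read 1 h after detection reagent, with 57 uM dopamine as the EC100 control.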
D2 ag-2: agonists of human D2 dopamine receptor (beta-arrestin); DiscoveRx PathHunter D2 beta-arrestin, luminescence, 90 min; 100% = 57 uM dopamine signal; hit rate 0.084% among 360,000; P14416; activation, % (concentration not given with the values); in the data active means activation above about 40%
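DiscoveRx PathHunter D2 beta-arrestin cells (2,100/well) attached overnight, then compound-stimulated 90 min at 37 C in HBSS/10 mM HEPES/0.1% Tween-20 buffer; beta-galactosidase complementation read by luminescence after 1 h at ambient temperature. Dopamine 57 uM final (EC100) as control.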
The depositor's hits bear a star; ? = inconclusive; · = no result given; ! = a repeat was not active. Hits are enriched below; roughly 2.4% of the tested compounds scored in any of these assays.

SMILES	D2 ag-1	D2 PAM-1	D2 antagonist	D2 PAM-2	D2 ag-2
CC1(C)CC(=O)C=C(c2ccc(COC(=O)c3cccc(C(F)(F)F)c3)cc2)C1=O	·	·	·	-0.2	-9.5
CN(C)S(=O)(=O)c1cccc(NC(=O)CCSc2ccc(Cl)cc2)c1	1.2	-20.1	33.1*	-25.1	-2.4
Cc1ccc(C)c(OCCCN2CCc3ccccc3C2)c1	0.1	-19.3	70.4*	-27.0	4.2
CCN(CCCn1c(=S)[nH]c2ncccc2c1=O)c1ccccc1	-0.9	1.3	-2.2	-6.0	-1.7
COc1ccc(/C=C/C(=O)Nc2ccccc2C(=O)N2CCCC2)cc1	-0.4	8.9	-2.8	13.6	0.8
CCCCCCn1c(-c2ccco2)nc2oc3cc(OC)ccc3c(=O)c2c1=O	-0.8	30.1*	-4.4	-8.5	-1.0
O=C(CCn1c(=O)sc2ccccc21)NCCC1=CCCCC1	-3.0	-39.5	37.5*	-19.2	-2.4
Cn1cc(CC(=O)NCc2ccc(F)cc2)c2ccccc21	-0.4	9.2	-29.2	-6.0	-0.7
O=C(NNC(=O)c1sccc1-n1cccc1)c1ccc(Cl)cc1	0.2	3.6	36.4*	8.8	-1.7
Oc1ccc(N=Nc2ccccc2)cc1	-0.4	5.1	33.2*	-11.3	-2.6
CCS(=O)(=O)c1ncc(Cl)c(C(=O)N2CCN(c3cccc(Cl)c3)CC2)n1	8.8	-4.7	·	·	·
O=[N+]([O-])c1nn(-c2ccc3c(c2)OCCO3)n(O)c1=NCCC1=CCCCC1	1.2	2.6	5.9	147.0*	?
CCN(CC)c1ccc2cc(C(N)=O)c(=O)oc2c1	-4.6	7.9	11.4	5.6	-10.8
CN1CCN(C2=Nc3ccccc3Oc3ccc(Cl)cc32)CC1	-1.1	-31.2	91.0*	-36.5	-5.7
Cc1cc(C)cc(NC(=O)c2cccc(NC3=NC4CS(=O)(=O)CC4S3)c2)c1 (stereo unspecified)	-0.2	3.8	34.1*	-7.3	-9.7
CN(n1cnc2ccccc2c1=O)S(C)(=O)=O	·	·	·	-3.9	-1.0
Cn1cc(C(=O)NC2CCCCCC2)c(=O)c2cc(S(=O)(=O)N3CCCC3)ccc21	3.0	-0.9	2.7	-13.9	-4.8
COc1ccc(CNC(=O)C2CCCN(S(=O)(=O)c3ccc(-n4cnnn4)cc3)C2)cc1 (stereo unspecified)	0.5	-15.9	36.0*	3.4	-3.1
Clc1cc(Br)ccc1OCCn1ccnc1	-0.6	-6.2	22.0	-9.1	-0.4
O=C(NCCc1c[nH]c2ccccc12)c1[nH]c(C(F)(F)F)nc1-c1ccccc1	·	·	·	-1.9	0.9
O=C(CCC1CCCCC1)Nc1ccc(C(=O)c2ccncc2)cc1	-0.9	-8.7	47.7*	-22.8	-0.2
CCc1cccc(NC(=O)CSc2ncc3c(n2)-c2ccccc2N(Cc2ccccc2C)S3(=O)=O)c1	-1.3	-0.9	·	·	·
O=C(COC(=O)/C=C/c1ccc(S(=O)(=O)N2CCOCC2)cc1)NCc1ccc(Cl)cc1	0.5	-15.3	46.5*	-14.3	-5.2
COc1ccc(Cl)cc1C(=O)O/N=C(\N)c1ccccn1	0.4	-1.9	26.8	62.5*!	?
O=C(NC1(C(F)(F)F)NC(=O)N(Cc2cccnc2)C1=O)c1ccc(F)cc1 (stereo unspecified)	-0.6	39.2*	5.8	-3.8	1.8
SMILES	D2 ag-1	D2 PAM-1	D2 antagonist	D2 PAM-2	D2 ag-2
CCOc1ccc(C(=O)O/N=C(\N)c2ccccn2)cc1	1.2	-2.6	2.0	54.9*	?
COC(=O)N1CCCCC1c1cc(C(=O)NCc2cccnc2)no1 (stereo unspecified)	·	·	·	-7.6	-6.2
COc1ccc(NC(=O)CSc2nnc(C3CC3)n2C)cc1	2.2	-0.7	5.1	-13.0	-0.8
C[C@H](CO)N1C[C@H](C)[C@@H](CN(C)C(=O)c2cc(-c3ccccc3)on2)OCc2cn(nn2)CCCC1=O	·	·	·	0.4	-6.9
Cc1nn(Cc2ccc(Cl)c(Cl)c2)c(C)c1NC(=O)c1noc2c1CCc1ccccc1-2	1.5	6.4	·	·	·
Cc1ccc(-c2nnn(CC(=O)N(c3ccccc3)C(C(=O)NC3CCCC3)c3ccco3)n2)o1 (stereo unspecified)	0.5	16.5	32.8*	-5.5	0.4
O=C(Nc1ccccn1)c1ccc2c(c1)S(=O)(=O)c1ccccc1C2=O	1.5	13.2	-7.9	-0.7	1.3
COc1ccc(Cc2nc(-c3ccc(Br)cc3)no2)cc1	-0.3	-10.0	31.2*	18.4	-1.2
CC(=O)Oc1ccc2c(c1)Oc1cc(OC(C)=O)ccc1C21OC(=O)c2ccccc21	165.4*	-24.4	83.5*	?	7.0
CCOc1ccc(OCCOCCNCCOC)cc1	-0.6	0.4	-12.1	-20.3	1.2
CC(C)CN1CCC(=O)N([C@H](CSc2ccc(Br)cc2)Cc2ccccc2)CC1	0.3	-9.6	35.6*	-8.6	2.3
CCN1c2ccccc2-c2nc(SCC(=O)Nc3c(C)cc(C)cc3C)ncc2S1(=O)=O	0.3	3.2	·	·	·
CCOC(=O)C1CCN(C(=O)c2cc(S(=O)(=O)N3CCCCCC3)ccc2OC)CC1	-0.6	10.3	37.9*	-9.9	-2.7
CCOC(=O)Cc1cc(=O)n2[nH]c(C)c(-c3ccc(OC)cc3)c2n1	-0.7	30.8*	-12.4	-15.1	-1.0
CCCCN1C(=O)C(O)(CC(=O)c2ccccc2OC)c2ccccc21 (stereo unspecified)	-0.3	-10.5	33.1*	-3.4	-2.6
CN1CCN(CCCNC(=O)CN2C(=O)COc3ccccc32)CC1	0.0	-2.5	-6.8	-0.2	-7.0
COc1ccc2c(c1)C=C(CN1CCC(CO)(CCc3ccccc3)CC1)CO2	1.0	-23.9	31.5*	-18.3	-1.0
COc1ccc(NC(=O)c2ccc3c(c2)C(=O)N(CC2CCCO2)C3=O)cc1 (stereo unspecified)	0.1	4.4	4.0	-2.6	5.0
O=c1cc(-c2ccc(O)cc2)oc2ccc(O)cc12	0.0	-6.5	37.4*	11.3	-0.5
Cc1ccc(C(=O)Nc2ccc3oc(-c4cccnc4)nc3c2)c(Cl)c1	-0.7	14.7	·	·	·
CCCN(CCC)CCCNC(=O)Cn1cnc2onc(-c3ccc(F)cc3)c2c1=O	1.5	3.7	·	·	·
COc1cc(C(=O)n2nc(-c3ccco3)nc2NCc2ccc(Cl)cc2)cc(OC)c1OC	0.1	8.4	·	·	·
O=C(c1ccc(=O)[nH]c1)N1CCN(S(=O)(=O)c2ccccc2)CC1	0.0	23.2	30.9*	0.2	-3.8
